Assay results from ChEMBL document CHEMBL1157539, “Thousands of chemical starting points for antimalarial lead identification” (Nature, 2010).

tested on: HepG2; test: GSK_TCMDC: Percent inhibition of human HepG2 cell line. Test compounds present at 10uM.; assay type: functional

How did the Inhibition turn out when `CCOc1ccc(NC(=O)c2cccc(CN3CCCN(Cc4cccc(O)c4)CC3)c2)cc1.O=C(O)C(F)(F)F` was run?
The Inhibition was 22%.

Which Inhibition does the source give for `O=C(NCCN1CCOCC1)c1ccc(-c2ccc(CNCCCc3ccccc3)cc2)nc1.O=C(O)C(F)(F)F` here?
Its Inhibition is 0%.

`Nc1ccc2[nH]cc(C3CCN(CCC4CCN(C(=O)/C=C/c5ccc(Cl)c(Cl)c5)CC4)CC3)c2n1` was tested. Which Inhibition did it give?
Its Inhibition is 27%.

With `O=C(Cc1cccnc1)N(Cc1ccc(-c2ccc(CNCc3cccnc3)cn2)cc1)C1CCN(Cc2ccccc2)CC1.O=C(O)C(F)(F)F` as the molecule, how does the Inhibition read?
The Inhibition was 8%.

How did the Inhibition turn out when `Nc1nc2ccc(S(=O)(=O)Nc3ccc(C(=O)N[C@@H](CCC(=O)O)C(=O)O)c(F)c3)cc2c(=O)[nH]1` was run?
The Inhibition was 37%.

Which Inhibition does the source give for `COC(=O)C(NC(=O)NC1CCN(c2ccnc(Nc3ccc(F)cc3)n2)C1)c1ccccc1` (stereo not drawn) here?
Its Inhibition is 11%.

Which Inhibition does the source give for `CNC(=O)c1cnc(Nc2ccc(N3CCOCC3)cc2)nc1Nc1cccc(OC)c1.O=C(O)C(F)(F)F` here?
The Inhibition was 2%.

Which Inhibition does the source give for `COc1cc(N(C)Cc2cnc3nc(N)nc(N)c3n2)cc(OC)c1OC` here?
Its Inhibition is 32%.

Which Inhibition does the source give for `CCCc1cc(OC)c(CC2c3cccc(O)c3CCN2C)cc1OC.Cl` (stereo not drawn) here?
The Inhibition was 3%.

How did the Inhibition turn out when `O=C(NCCc1ccccc1)N(Cc1ccccc1-c1ccc(CNC2CCCC2)cc1)C1CCN(Cc2ccccc2)CC1.O=C(O)C(F)(F)F` was run?
The Inhibition was 96%.

For `CCCSc1nc2c(c(=O)n1Cc1ccco1)C1(CCCCC1)Cc1ccccc1-2`, which Inhibition is on record?
Its Inhibition is 0%.

`N#Cc1ccc(OCCN(Cc2ccccc2C(F)(F)F)c2ccc(C#N)c(C(F)(F)F)c2)cc1` was tested. Which Inhibition did it give?
Its Inhibition is 69%.

For `CC(=NNC(S)=Nc1ccccc1Cl)c1ccccn1`, which Inhibition is on record?
Its Inhibition is 69%.
